Results as given in PubChem BioAssay (NCATS).
Inconclusive results are not listed. The source made the active and inactive calls. Calls come from the whole dose curve; as a rule, active = well fitted curve in the direction sought with a large enough effect; inconclusive = small, poorly fitted or top-dose-only effect, or another doubt; inactive = no such curve, though single readings can be large; an effect the other way counts as inactive or inconclusive.

Legend:
CRL-7250 = normal cell line; assay: Cytotoxic Profiling of Annotated Libraries Using Quantitative High-Throughput Screening (AID 1296008); conditions: Five cell lines viability, CellTiter-Glo ATP luminescence, 48-72 h; max response: hits give low values; note: nearly all actives have a fitted effect of over 60% in size; note: potency is the fitted concentration of half-maximal effect; for max response: % is set by controls: 0 for no effect and ±100 for the full control effect
Procedure, shortened: (§1)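 Compounds were pin-transferred onto cells and incubated 48 or 72 hr at 37 degree Celsius, 95% humidity. CellTiter-Glo was added, plates sat 10 min at room temperature, then ATP-coupled luminescence was imaged as the viability read-out.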

HaCat [1] = assay: as above; conditions: Five cell lines viability, CellTiter-Glo ATP luminescence, 48-72 h; max response: hits give low values
Procedure, shortened: as §1

KB-3-1 = assay: as above; conditions: Five cell lines viability, CellTiter-Glo ATP luminescence, 48-72 h; max response: hits give low values
Procedure, shortened: as §1

HACAT [2] = assay: qHTS assay to identify novel small-molecules to repurpose for Merkel cell carcinoma treatment (AID 1296009); conditions: MCC and control cell lines, CellTiter-Glo viability, 72 h; at 44.8 µM (top of the series) unless noted; note: nearly all actives have a fitted effect of over 60% in size
Procedure, shortened: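 Viability readout: ATP luminescence (CellTiter-Glo) after 72 hr drug exposure at 37 degree celsius. Dose-response format was 8 points for NPC and 11 points for MIPE; data normalized to in-plate controls.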

C33A = assay: Primary qHTS to identify gynecologic anti-cancer compounds using libraries of approved drugs and bioactive compounds (AID 1345084); conditions: Gynecologic cancer cell panel viability, ATPlite luminescence, 48 h; series mostly up to 57.5 µM; note: nearly all actives have a fitted effect of over 55% in size; note: potency is the fitted concentration of half-maximal effect; for activity change, negative = cytotoxicity: % is set by controls: 0 for no effect and ±100 for the full control effect
Procedure, shortened: (§2)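 In this quantitative HTS, cell killing is estimated from loss of ATP-dependent luciferase light. Cells see five compound concentrations over a 48 h exposure.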

CAOV3 = assay: as above; conditions: Gynecologic cancer cell panel viability, ATPlite luminescence, 48 h; series mostly up to 57.5 µM
Procedure, shortened: as §2

CASKI = assay: as above; conditions: Gynecologic cancer cell panel viability, ATPlite luminescence, 48 h; series mostly up to 57.5 µM
Procedure, shortened: as §2

Es-2 = assay: as above; conditions: Gynecologic cancer cell panel viability, ATPlite luminescence, 48 h; series mostly up to 57.5 µM
Procedure, shortened: as §2

HeLa = assay: as above; conditions: Gynecologic cancer cell panel viability, ATPlite luminescence, 48 h; series mostly up to 57.5 µM
Procedure, shortened: as §2

Hek293T = assay: as above; conditions: Gynecologic cancer cell panel viability, ATPlite luminescence, 48 h, control line for the selectivity index; series mostly up to 57.5 µM
Procedure, shortened: as §2

JEG-3 = assay: as above; conditions: Gynecologic cancer cell panel viability, ATPlite luminescence, 48 h; series mostly up to 57.5 µM
Procedure, shortened: as §2

OV90 = assay: as above; conditions: Gynecologic cancer cell panel viability, ATPlite luminescence, 48 h; series mostly up to 57.5 µM
Procedure, shortened: as §2

PA-1 = assay: as above; conditions: Gynecologic cancer cell panel viability, ATPlite luminescence, 48 h; series mostly up to 57.5 µM
Procedure, shortened: as §2

SKOV3 = assay: as above; conditions: Gynecologic cancer cell panel viability, ATPlite luminescence, 48 h; series mostly up to 57.5 µM
Procedure, shortened: as §2

NIH3T3 = assay: Cytotoxic Profiling of Annotated Libraries Using Quantitative High-Throughput Screening (AID 1296008); conditions: Five cell lines viability, CellTiter-Glo ATP luminescence, 48-72 h; max response: hits give low values; note: nearly all actives have a fitted effect of over 60% in size; note: potency is the fitted concentration of half-maximal effect; for max response: % is set by controls: 0 for no effect and ±100 for the full control effect
Procedure, shortened: as §1

CCC(C)C(=O)Oc1cc(C)ccc1C1(COC(=O)C(C)C)CO1 (centres undefined)
inactive: max response (CRL-7250) -0.891% | outcome (HaCat [1]) | max response (KB-3-1) -3.14% | outcome (HACAT [2]) | Potency (C33A) | Potency (CAOV3) | Potency (CASKI) | Potency (Es-2) | Potency (HeLa) | Potency (Hek293T) | Potency (JEG-3) | Potency (OV90) | Potency (PA-1) | Potency (SKOV3)

CC/C(C)=C/C(=O)OC1C(OC2(C)CCC3C(C4C(C)CCC42)C3(C)C)OC(C)C(O)C1O (centres undefined)
inactive: max response (CRL-7250) -1.32% | max response (HaCat [1]) -0.133% | outcome (KB-3-1) | max response (NIH3T3) -0.0823% | Potency (C33A) | Potency (CASKI) | Potency (Es-2) | Potency (HeLa) | Potency (Hek293T) | Potency (JEG-3) | Potency (OV90) | Potency (PA-1) | Potency (SKOV3)

O=C(OC1CN2CCC1CC2)N1CCc2ccccc2C1c1ccccc1 (centres undefined)
inactive: max response (CRL-7250) 0.185% | outcome (HaCat [1]) | max response (KB-3-1) -9.02% | outcome (HACAT [2]) | Potency (C33A) | Potency (CAOV3) | Potency (CASKI) | Potency (Es-2) | Potency (HeLa) | Potency (Hek293T) | Potency (JEG-3) | Potency (PA-1) | Potency (SKOV3)

COc1cc2c(c(OC)c1CC=C(C)C)C[C@H](c1ccc(O)c(CC=C(C)C)c1O)CO2
inactive: max response (CRL-7250) 2.21% | max response (HaCat [1]) -6.86% | max response (KB-3-1) -4.62% | max response (NIH3T3) -5.48% | Potency (C33A) | Potency (CASKI) | Potency (Es-2) | Potency (HeLa) | Potency (Hek293T) | Potency (JEG-3) | Potency (OV90) | Potency (PA-1) | Potency (SKOV3)

COc1ccc(C(=O)Nc2c(Cl)cncc2Cl)cc1OC1CCCC1
inactive: max response (CRL-7250) -3.72% | max response (HaCat [1]) -24.5% | max response (KB-3-1) -14.8% | max response (NIH3T3) -4.74% | Potency (C33A) | Potency (CASKI) | Potency (Es-2) | Potency (HeLa) | Potency (Hek293T) | Potency (JEG-3) | Potency (OV90) | Potency (PA-1) | Potency (SKOV3)

C[C@@H]1O[C@@H](O[C@H]2[C@H](O[C@H]3CC[C@@]4(C)C(CC[C@]5(C)C4C=C[C@]46OC[C@@]7(CCC(C)(C)C[C@H]74)[C@@H](O[C@@H]4O[C@@H](C)[C@H](O)[C@@H](O)[C@H]4O)C[C@]65C)[C@]3(C)CO)O[C@H](CO)[C@@H](O)[C@@H]2O[C@@H]2O[C@H](CO)[C@@H](O)[C@H](O)[C@H]2O)[C@H](O)[C@H](O)[C@H]1O (some centres undefined)
inactive: max response (CRL-7250) -7.16% | max response (HaCat [1]) -9.32% | max response (KB-3-1) -1.23% | max response (NIH3T3) -25.1% | activity change, negative = cytotoxicity (C33A) -27.7% [at 11.6 µM] | activity change, negative = cytotoxicity (CASKI) -9.63% [at 11.6 µM] | activity change, negative = cytotoxicity (Es-2) -13.3% [at 11.6 µM] | activity change, negative = cytotoxicity (HeLa) 21.7% [at 11.6 µM] | activity change, negative = cytotoxicity (Hek293T) -8.24% [at 11.6 µM] | activity change, negative = cytotoxicity (JEG-3) -15.7% [at 11.6 µM] | activity change, negative = cytotoxicity (PA-1) 2.51% [at 11.6 µM] | activity change, negative = cytotoxicity (SKOV3) -8.52% [at 11.6 µM]

CC(C)c1noc(C2CCN(c3ncnc(Nc4ccc(S(C)(=O)=O)cc4F)c3[N+](=O)[O-])CC2)n1
inactive: max response (CRL-7250) -0.282% | max response (HaCat [1]) 1.98% | max response (KB-3-1) -4.1% | max response (NIH3T3) -23.4% | Potency (C33A) | Potency (CASKI) | Potency (Es-2) | Potency (HeLa) | Potency (Hek293T) | Potency (JEG-3) | Potency (OV90) | Potency (PA-1)

O=C(NCCCNC(=O)c1ccc[nH]c1=O)c1cc(-c2ccccc2)on1
inactive: max response (CRL-7250) -21.2% | max response (HaCat [1]) -1.65% | max response (KB-3-1) -25.1% | max response (NIH3T3) 2.72% | Potency (C33A) | Potency (CASKI) | Potency (SKOV3)
active: Potency (PA-1) 8910 nM

CC1=CC2/C=C(\C)CCC(O)C(=O)C(O)CC(=O)C23C(=O)NC(CC(C)C)C3C1C (centres undefined)
inactive: outcome (CRL-7250) | max response (HaCat [1]) -78.4% | max response (KB-3-1) 2.51% | max response (NIH3T3) -27% | Potency (CASKI) | Potency (Es-2) | Potency (HeLa) | Potency (Hek293T) | Potency (JEG-3) | Potency (OV90) | Potency (PA-1)

CN(C)c1ccnc2sc3c(=O)n(N4CCCCCC4)cnc3c12
inactive: max response (CRL-7250) -8.13% | max response (HaCat [1]) 1.16% | max response (KB-3-1) 7% | max response (NIH3T3) 4.09% | Potency (C33A) | Potency (CASKI) | Potency (Es-2) | Potency (HeLa) | Potency (Hek293T) | Potency (JEG-3) | Potency (OV90) | Potency (PA-1) | Potency (SKOV3)

Cc1csc(N(C(=O)CSc2ccc(-c3ccccc3)nn2)C2CC2)n1
inactive: max response (CRL-7250) -10.7% | outcome (HaCat [1]) | max response (KB-3-1) -2.9% | outcome (HACAT [2]) | Potency (C33A) | Potency (CAOV3) | Potency (CASKI) | Potency (Es-2) | Potency (HeLa) | Potency (Hek293T) | Potency (JEG-3) | Potency (PA-1)

O=C(Nc1ccccc1Cl)c1cnc2ccc(C3CCNCC3)cn12
inactive: max response (KB-3-1) 2.96% | Potency (HeLa) | Potency (Hek293T)
active: Potency (CRL-7250) 1030 nM | Potency (HaCat [1]) 1640 nM | Potency (NIH3T3) 1460 nM | Potency (OV90) 7940 nM | Potency (PA-1) 891 nM

CNS(=O)(=O)c1ccccc1Nc1nc(Nc2ccc(N3CCN(C)CC3)cc2OC)ncc1Br
active: Potency (CRL-7250) 1640 nM | Potency (HaCat [1]) 3260 nM | Potency (KB-3-1) 4610 nM | Potency (NIH3T3) 1460 nM | Potency (CAOV3) 2240 nM | Potency (CASKI) 7940 nM | Potency (Hek293T) 14100 nM | Potency (PA-1) 2000 nM

C=C(C)C1=C[C@@]2(C)C(=CC1=O)CC[C@@H](O)[C@@H]2C
inactive: max response (CRL-7250) 3.24% | outcome (HaCat [1]) | outcome (KB-3-1) | outcome (HACAT [2]) | Potency (C33A) | Potency (CAOV3) | Potency (CASKI) | Potency (Es-2) | Potency (HeLa) | Potency (Hek293T) | Potency (JEG-3) | Potency (OV90) | Potency (PA-1) | Potency (SKOV3)
